Compound activity deposited in PubChem by National Center for Advancing Translational Sciences (NCATS).
JMJD2A Tudor = JMJD2A Tudor domain (human) inhibition; O75164; AlphaScreen JMJD2A-Tudor / H3K4me3 peptide binding; Potency, µM (top dose mostly 114 µM), without a hit: top-dose activity change, negative = inhibition, most hits filed as inhibitors; 4.4% of 390,000 active; AID 504339; further: on the % scale 0 is the no-effect control and ±100 the full control effect; nearly all actives have a fitted effect of over 50% in size
Sfp inh = inhibitors of Bacillus subtilis Sfp phosphopantetheinyl transferase; Q9F4F7; Biochemical Sfp PPTase activity, qHTS; Potency, µM, without a hit: largest response in the series, negative = inhibition, hits mostly inhibitors; 3.5% of 310,000 active; AID 1490;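 further: the enzyme is Sfp with the accession as filed and its product quenches rhodamine fluorescence; 0% = enzyme reaction without inhibitor and -100% = no enzyme wells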
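Fluorescence-quenching assay with 15 nM Sfp, 5 uM rhodamine-CoA and 12.5 uM BHQ-2-labelled ybbR peptide in pH 7.6 Hepes/MgCl2 buffer. Enzyme was pre-incubated with compound for 15 min at room temperature. Rate was taken from the 30-min fluorescence change (525/598 nm).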
BAZ2B inh = inhibitors of human BAZ2B bromodomain; 4.4% of 360,000 active; AlphaScreen BAZ2B-H3K14Ac peptide displacement; Potency, µM (titrated, usually from 114 µM), inactives show at the highest dose activity change, negative = inhibition, hits mostly inhibitors; further: on the % scale 0 is the no-effect control and ±100 the full control effect; nearly all actives have a fitted effect of over 60% in size
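Compounds, titrated to a top concentration of 110 uM, were incubated 30 min at room temperature with preformed BAZ2B/acetyl-K14 H3 peptide complex (50 nM each). Proximity signal was measured by AlphaScreen after 20 min with beads.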
HP1b chromo inh = blocks HP1-beta chromodomain binding to methylated histone tails. AlphaScreen HP1-beta / biotin-H3K9me3 peptide binding. 0.56% of 390,000 active. Potency, µM (top dose mostly 114 µM), for inactives: top-dose activity change, negative = inhibition, usual class: inhibitors. P83916; further: nearly all actives have a fitted effect of over 70% in size
Target sequence (P83916 whole entry, looked up): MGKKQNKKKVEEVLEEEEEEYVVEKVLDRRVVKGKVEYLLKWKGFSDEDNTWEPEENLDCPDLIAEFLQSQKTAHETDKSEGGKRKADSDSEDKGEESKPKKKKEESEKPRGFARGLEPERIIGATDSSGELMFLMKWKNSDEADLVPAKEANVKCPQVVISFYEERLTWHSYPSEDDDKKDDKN
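HP1-beta protein (50 nM final) preincubated 30 min at room temperature with biotinylated H3(1-18)K9me3 peptide (50 nM) in PBS pH 7.4, 0.01% Tween-20, then compound added for 30 min. AlphaScreen streptavidin donor/nickel chelate acceptor beads (10 ug/mL final), 30 min dark, luminescence read.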
G9a block = G9a (human) methyltransferase inhibition. Q96KQ7. G9a H3K9 monomethylation, AlphaScreen, 2 h. Potency, µM (doses to about 102 µM), inactives show at the top dose activity, negative = inhibition, hits mostly inhibitors. 8.8% of 350,000 active. AID 504332; further: on the % scale 0 is the no-effect control and ±100 the full control effect; nearly all actives have a fitted effect of over 75% in size
Target sequence (Q96KQ7 913-1193 limits assumed): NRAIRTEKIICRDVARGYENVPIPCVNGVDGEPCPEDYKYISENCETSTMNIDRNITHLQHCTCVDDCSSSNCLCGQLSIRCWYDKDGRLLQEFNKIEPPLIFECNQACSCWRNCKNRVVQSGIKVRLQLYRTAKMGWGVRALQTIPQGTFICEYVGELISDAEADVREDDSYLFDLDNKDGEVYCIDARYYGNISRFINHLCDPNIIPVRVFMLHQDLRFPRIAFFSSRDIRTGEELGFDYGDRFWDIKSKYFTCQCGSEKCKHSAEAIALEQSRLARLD
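Using a bead-based AlphaScreen, monomethylated H3K9 product from 2 h room-temperature reactions (G9a 20 nM, peptide 500 nM, SAM 20 uM) was detected with 0.5 ug/mL rabbit anti-H3K9me1 antibody.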
PLK1 PBD block = PLK1 (human) polo-box domain binding inhibition | Plk1 PBD binding of FITC phosphopeptide, fluorescence polarization | Potency, µM, for the others: max response, negative = inhibition, most hits filed as inhibitors | 2.8% of 360,000 active; further: series mostly up to about 57 µM; on the % scale 0 is the no-effect control and ±100 the full control effect; nearly all actives have a fitted effect of over 65% in size
* = called active by the depositor; ? = inconclusive; / = no result shown; [ ] = dose if it differs, or a comment. In the library only some 12% were active in any assay of this set; here they are far more common. The call rests on the fitted dose curve; in most records, active means well fitted curve in the direction sought with a large enough effect; inconclusive means small, poorly fitted or top-dose-only effect, or another doubt; inactive means no such curve, though single readings can be large; an effect the other way counts as inactive or inconclusive. Potency means the concentration at half of the fitted maximal effect.

SMILES	JMJD2A Tudor	Sfp inh	BAZ2B inh	HP1b chromo inh	G9a block	PLK1 PBD block
COc1ccc(/C=N/Nc2ncc(Br)cn2)c(OC)c1	50µM*	?	19%	24%	32%[12.7 µM]	?
COc1cccc(NC(=O)CSC2=Nc3ccccc3N=C(c3ccc(F)cc3)C2)c1	-26%	/	?	0%[57 µM]	-11%[59 µM]	/
O=C(NC(NC(=S)Nc1ccccc1C(=O)O)C(Cl)(Cl)Cl)c1ccco1 (stereo unspecified)	79µM*	40µM*	-2%	-27%	10µM*	21µM*
COc1ccc(-n2cc(C(=O)NCCc3cc(OC)ccc3OC)c3ccccc3c2=O)cc1	50µM*	/	?	-6%	?	/
c1ccc(-c2nnc(CN3CCCCC3)o2)cc1	-1%	?	-8%	33%	3%	2%
Cc1ccc(/C=N/n2c(C)nnc2C)s1	-21%[57.1 µM]	7%	-4%	?	?	27µM*
CCn1c2ccccc2c2cc(NC(=O)CN(C)CC(=O)Nc3ccc(N4CCOCC4)cc3)ccc21	?	15%	28µM*	-17%	40µM*	7%
O=C(CCc1ccccc1)NN1C(=O)C2C3C=CC(O3)C2C1=O (stereo unspecified)	-2%	10µM*	-11%	47%	10µM*	0%
COC(=O)c1sc(=S)n(-c2cc(F)ccc2F)c1N	?	50µM*	56µM*	?	12%[0.501 µM]	13µM*
Cc1cc(Cl)ccc1NC(=O)c1cc(S(=O)(=O)N2CCOCC2)cn1C	-16%	/	3%	21%	10%[59 µM]	/
Cc1cccc(N2CCN(c3ncnc4c3nc3n4CCCCC3)CC2C)c1 (stereo unspecified)	?	/	?	-27%	?	/
CCN(CC)CCCNC(=S)Nc1ccc(Br)cc1	-6%	9%	-3%	36%	12%	5%
CO/N=C(\C)CCN1CCCc2nc(C)c(C)cc21	/	10%	/	/	/	/
O=C(Cc1ccc(S(=O)(=O)N2CCOCC2)s1)NCC1CCCCC1	-23%	16%	?	-9%	-23%	-11%
C=CCC(Nc1ccc(OC)cc1)(C(=O)OCC)c1ccccc1 (stereo unspecified)	/	9%	/	/	/	/
COc1cccc(C(=O)NCC(=O)OCc2cc(=O)n3c(C)csc3n2)c1	2%	/	-4%	30%	3%[59 µM]	/
C[C@@H]1CCC[C@H](C)N1	/	10%	/	/	-45%[5.15 µM]	/
Cc1oc(C(=O)O)cc1COc1ccc2c3c(c(=O)oc2c1C)CCC3	2%	3%	13µM*	17%	50µM*	-9%
CCN(CC(=O)Nc1ccc(NC(C)=O)cc1)C(=O)C1(c2ccccc2)CC1	-3%	/	9%	19%	12%[59 µM]	-1%
CC(=O)NCCN=C(C)c1sc2ccccc2c1O	-23%	-14%	-6%	-5%	18µM*	-12%
O=C(NCCc1nc2ccccc2n1CCOc1cccc2ccccc12)C1CCCCC1	-8%[57.1 µM]	/	/	16%[57 µM]	/	/
Cc1cccc(NC(=O)C2CCC(CNS(=O)(=O)c3ccc(Br)s3)CC2)c1 (stereo unspecified)	-12%	/	2%	11%	-7%[59 µM]	/
Cc1ccc2[nH]c3c(c2c1)CCN1C(=O)OC(C)(C)C31C (stereo unspecified)	-18%	10%	-12%	28%	9%	-1%
c1csc(-c2cnc3ccccc3n2)c1	18%	2%	32%	31%	36%[59 µM]	-5%
COc1ccc(/C=C2\SC(=S)N(CCC(=O)Nc3cccc(O)c3)C2=O)cc1	-16%	-3%	1%	9%	/	-8%
SMILES	JMJD2A Tudor	Sfp inh	BAZ2B inh	HP1b chromo inh	G9a block	PLK1 PBD block
COc1cc(Nc2ncnc(N)n2)cc(OC)c1OC	-21%	10%	-2%	-18%	20%	-14%
Cc1cc(C(=O)NNc2ccc(F)cc2F)no1	8%	8%	0%	47%	-103%[59 µM]	0%
COC(=O)c1ccc(C(NC(=O)OCc2ccccc2)/C(=C/[C@@H](C)C(=O)NCc2cc(C)n(C)n2)c2cccnc2)cc1 (stereo partly specified)	/	19%	/	/	/	/
CC(=O)N1N=C(c2ccc(Cl)cc2)CC1c1ccco1 (stereo unspecified)	-16%	?	19%	3%	/	-13%
C=C[C@@]1(C)CC[C@H](O)[C@H]2C(=O)CCC[C@@H]21	/	2%	/	/	/	/
Cc1ccc2c(c1)cc1c(=O)n(CC(=O)NCCN3CCCC3)nc(C)n12	-2%	2%	-5%	14%[57 µM]	/	3%
O=C(CS(=O)Cc1ccco1)NCC=CCOc1cc(CN2CCCCC2)ccn1 (stereo unspecified)	/	-7%	/	/	?	/
CCOC(=O)c1c(NC(=O)CSc2nncs2)sc(C)c1C	-13%	-8%	?	14%	10µM*	-4%
Cc1cc(SCc2ccc(Cl)cc2)nc(=O)[nH]1	-19%	1%	-15%	5%[57 µM]	34%	-11%
COc1ccc(CN(CCO)CCO)cc1[N+](=O)[O-]	-3%	28%	5%	12%	2%[59 µM]	?
C#CCOCCOCCOCCNc1nc(N2CCN(C(=O)[C@H](CCC(=O)O)n3cc(C(N)CC(C)C)nn3)CC2)nc(N2CCN(C(=O)[C@H](CCC(=O)O)n3cc(C(N)CC(C)C)nn3)CC2)n1 (stereo partly specified)	79µM*	0%	79µM*	23%	10%[12.7 µM]	5%
Cc1ccc(S(=O)(=O)NNC(=O)c2ccncc2)cc1[N+](=O)[O-]	4µM*	-4%	-30%	21%	50µM*	-14%
Cc1ccc(SCCCCN2CCNCC2)cc1	11µM*	50µM*	40µM*	12%	8.9µM*	17µM*
COC(=O)C1=C2N(Cc3ccccc3)C(C)=C(C(=O)OC)C(c3ccccc3)N2C(=O)[C@](O)(C(=O)OC)C1 (stereo partly specified)	/	0%	/	/	/	/
O=S(=O)(c1ccc2c(c1)OCCO2)N1CCN(c2nc(-c3ccccc3)nc3ccccc23)CC1	-10%	/	/	19%	/	/
CN1CCCN(CC(O)COCc2cccs2)CC1 (stereo unspecified)	-12%	13%	12%	21%	40µM*	-1%
CCOc1ccc(S(=O)(=O)n2nc(C)cc2C)cc1	-14%	11%	-2%	39%	23%	-5%
Cc1cc(C)nc(Nc2nc(=O)c3ccccc3s2)n1	-10%	?	-4%	17%	40µM*	-17%
Cc1cccc(C)c1NC(=O)C1c2cccc[n+]2CC(=O)N1Cc1cccs1 (stereo unspecified)	-6%	13%	/	29%	50µM*	-1%
CC(=O)c1cccc(Nc2nc(-c3cccc(C)c3)nc3ccccc23)c1	-26%	/	-7%	0%	7.1µM*	/
CCc1nc2nc(C)c(NS(=O)(=O)c3ccc(Br)s3)c(=O)n2[nH]1	?	20%	11%	78%	50µM*	-25%
O=C(NCCO)c1ccc2nc(-c3ccco3)c(-c3ccco3)nc2c1	22µM*	10µM*	?	45µM*	1.4µM*	17µM*
CC(C)(C)C(=O)C(Cl)C(=O)Nc1ccccc1 (stereo unspecified)	-1%	45µM*	-3%	53%	?	11µM*
Cc1cc(C(=O)CSc2nc3ccc(Cl)cc3[nH]2)c(C)n1CC1CCCO1 (stereo unspecified)	?	-1%	?	-24%	45µM*	-11%
